PubChem BioAssay (Tox21)
“And” between values parts separate entries of the source, which are not always exact repeats. Equal entries are not always repeated. Records with an inconclusive call do not appear. Entries that show only a call come without a potency. The source holds several records for some structures; these can differ, active in one and inactive in another. The source made the active and inactive calls. Unless noted, calls come from the whole dose curve.

Assays:
[1] = Nuclear factor erythroid 2-related factor 2/antioxidant responsive element (Nrf2/ARE) small molecule agonists: qHTS cell viability counter screen in human keratinocytes (AID 1919968; active = well fitted curve in the direction sought with a large enough effect in the repeat runs; an effect the other way counts as inactive or inconclusive; note: nearly all actives have a fitted effect of over 55% in size; note: potency is the fitted concentration of half-maximal effect)
In short: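 Cytotoxicity was multiplexed with the Nrf2/ARE luciferase assay in the same wells. Stably transfected HaCaT keratinocytes were treated with test compounds for 23 h at 37 C. Cell viability was then measured by CellTiter-Fluor fluorescence.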

[2] = Nuclear factor erythroid 2-related factor 2/antioxidant responsive element (Nrf2/ARE) small molecule agonists: luciferase reporter gene qHTS assay in human keratinocytes (AID 1919969); note: nearly all actives have a fitted effect of over 35% in size; note: potency is the fitted concentration of half-maximal effect
[3] = biological target: KiSS-1 receptor (Homo sapiens) (UniProt Q969F8); assay: Human kisspeptin (KISS1R) small molecule agonists, calcium flux assay in KISS1R-HEK293 cells (AID 1920064; active = well fitted curve in the direction sought with a large enough effect in the repeat runs; an effect the other way counts as inactive or inconclusive)
Sequence of KiSS-1 receptor (Homo sapiens) (Q969F8 whole entry, looked up): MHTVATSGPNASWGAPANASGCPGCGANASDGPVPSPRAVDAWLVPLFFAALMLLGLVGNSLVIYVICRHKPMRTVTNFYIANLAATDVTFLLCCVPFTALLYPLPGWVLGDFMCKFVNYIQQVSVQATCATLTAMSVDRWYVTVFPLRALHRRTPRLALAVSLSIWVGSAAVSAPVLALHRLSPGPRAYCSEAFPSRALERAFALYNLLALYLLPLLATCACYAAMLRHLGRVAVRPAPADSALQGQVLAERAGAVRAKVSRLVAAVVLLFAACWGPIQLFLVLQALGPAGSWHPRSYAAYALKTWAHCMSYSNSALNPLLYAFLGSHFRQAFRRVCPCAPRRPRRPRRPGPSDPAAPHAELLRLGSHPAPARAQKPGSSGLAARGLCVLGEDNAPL
In short: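 Agonist activity is monitored as intracellular calcium rise in engineered HEK293 cells carrying human KISS1R. Cells are dye-loaded for 1 h at 37 C before compound addition, and fluorescence is recorded for 3 min.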

[4] = G protein-coupled receptor (GPCR) small molecule agonists, calcium flux assay: HEK293 wild type cell line counter screen (AID 1920065)
In short: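 Seed cells, incubate 18 h (37 C, 5% CO2); add calcium dye, 1 h at 37 C; pin-transfer compounds, ATP control or DMSO; read fluorescence 480/540 nm each second for 3 min.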

[5] = p53 small molecule agonists, cell-based qHTS assay with human liver microsomes (AID 1963577)
In short: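 Compounds act here after metabolic activation: human liver microsomes and NADPH, both at 0.5 mg/mL final, were co-added to p53RE-bla cells. Incubation ran 16 h at 37 C, followed by LiveBLAzer detection.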

[6] = p53 small molecule agonists, cell-based qHTS assay with rat liver microsomes (AID 1963578)
In short: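 Read-out is beta-lactamase reporter fluorescence (LiveBLAzer, 2 h, room temperature, dark) in p53RE-bla cells treated 16 h at 37 C with compound, rat liver microsomes and NADPH, both 0.5 mg/mL final.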

[7] = p53 small molecule agonists, cell-based qHTS assay with rat liver microsomes: qHTS cell viability counter screen (AID 1963580); note: nearly all actives have a fitted effect of over 45% in size
In short: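 Cytotoxicity counter screen: intracellular ATP measured by CellTiter-Glo luminescence in the same wells as the beta-lactamase reporter read, on HCT-116 p53RE-bla cells exposed 16 h at 37 C to compounds with rat liver microsomes and NADPH, each 0.5 mg/mL final.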

[8] = p53 small molecule agonists, cell-based qHTS assay: qHTS cell viability counter screen (AID 1963581); note: nearly all actives have a fitted effect of over 45% in size
In short: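 Viability was counter-screened in parallel with the p53 agonist reporter by measuring intracellular ATP luminescence in the same HCT-116 p53RE-bla wells after 16 h compound treatment at 37 C.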

[9] = p53 small molecule agonists, cell-based qHTS assay (AID 1963582; active = well fitted activation curve with a large enough effect in the signal ratio in the repeat runs, not every such curve was filed as active; the % refers to the signal ratio)
In short: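 Cells carrying a p53-responsive bla reporter are treated with test compounds for 16 h at 37 C; beta-lactamase activity is then detected with LiveBLAzer B/G FRET substrate after 2 h at room temperature.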

[10] = biological target: 5-hydroxytryptamine receptor 2A (Homo sapiens) (UniProt P28223); assay: 5-hydroxytryptamine receptor 2A (HTR2A) small molecule antagonists, cell-based qHTS assay (AID 1963586); note: nearly all actives have a fitted effect of over 45% in size; note: potency is the fitted concentration of half-maximal effect
Sequence of 5-hydroxytryptamine receptor 2A (Homo sapiens) (P28223 whole entry, looked up): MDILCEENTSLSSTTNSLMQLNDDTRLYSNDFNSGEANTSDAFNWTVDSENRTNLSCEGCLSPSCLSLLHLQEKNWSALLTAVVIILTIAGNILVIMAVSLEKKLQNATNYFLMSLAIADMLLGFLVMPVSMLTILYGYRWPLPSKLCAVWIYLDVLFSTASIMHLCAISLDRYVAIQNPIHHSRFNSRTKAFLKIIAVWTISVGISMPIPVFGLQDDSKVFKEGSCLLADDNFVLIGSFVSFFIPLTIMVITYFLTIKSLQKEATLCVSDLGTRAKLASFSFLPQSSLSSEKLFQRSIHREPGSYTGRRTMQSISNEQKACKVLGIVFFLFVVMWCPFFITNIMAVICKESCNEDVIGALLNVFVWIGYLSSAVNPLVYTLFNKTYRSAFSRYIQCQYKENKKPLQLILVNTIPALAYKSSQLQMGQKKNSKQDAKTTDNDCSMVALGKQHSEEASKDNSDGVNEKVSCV
In short: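 CHO cells stably expressing human HTR2A were plated for 18 h at 37 C, then loaded with calcium dye for 1 h. Compounds were preincubated 5 min at room temperature before DOI (4 nM solution) was added. Kinetic fluorescence was read for 3 min.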

[11] = biological target: 5-hydroxytryptamine receptor 2A (Homo sapiens) (UniProt P28223); assay: 5-hydroxytryptamine receptor 2A (HTR2A) small molecule agonists, cell-based qHTS assay (AID 1963587); note: nearly all actives have a fitted effect of over 30% in size
In short: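 CHO cells stably expressing human HTR2A, plated 18 h, loaded with calcium dye 1 h at 37 C. Agonist mode: compounds added and intracellular calcium fluorescence recorded kinetically for 2 min at 1 sec intervals.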

[12] = biological target: Muscarinic acetylcholine receptor M1 (Homo sapiens) (UniProt P11229); assay: Cholinergic receptor muscarinic 1 (CHRM1) small molecule antagonists, cell-based qHTS assay (AID 1963588); note: nearly all actives have a fitted effect of over 40% in size
Sequence of Muscarinic acetylcholine receptor M1 (Homo sapiens) (P11229 whole entry, looked up): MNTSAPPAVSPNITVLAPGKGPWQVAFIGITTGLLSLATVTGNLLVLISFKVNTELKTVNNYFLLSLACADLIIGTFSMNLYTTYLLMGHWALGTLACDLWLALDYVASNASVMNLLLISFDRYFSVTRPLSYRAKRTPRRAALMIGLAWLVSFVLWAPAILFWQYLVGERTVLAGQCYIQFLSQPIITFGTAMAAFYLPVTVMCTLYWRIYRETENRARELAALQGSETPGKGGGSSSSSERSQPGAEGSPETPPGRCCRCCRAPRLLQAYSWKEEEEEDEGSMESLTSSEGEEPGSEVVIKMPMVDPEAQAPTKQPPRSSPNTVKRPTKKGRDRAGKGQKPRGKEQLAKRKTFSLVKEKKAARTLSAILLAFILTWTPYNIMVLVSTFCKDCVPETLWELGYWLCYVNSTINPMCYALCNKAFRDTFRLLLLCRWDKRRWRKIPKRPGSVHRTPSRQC
In short: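 Compounds were tested at 15 concentrations in three independent runs. Dye-loaded CHRM1-CHO cells were exposed 5 min at room temperature before stimulation by acetylcholine added at 50nM. Intracellular calcium was read kinetically on FDSS for 3 min.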

[13] = biological target: Muscarinic acetylcholine receptor M1 (Homo sapiens) (UniProt P11229); assay: Cholinergic receptor muscarinic 1 (CHRM1) small molecule agonists, cell-based qHTS assay (AID 1963589); note: nearly all actives have a fitted effect of over 35% in size
In short: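 Cells were plated and incubated 18 h at 37 C/5% CO2, loaded with calcium dye for 1 h at 37 C, then treated with compounds in DMSO. Fluorescence was recorded kinetically at 1 sec intervals.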

[14] = cAMP Responsive Elements (CRE) small molecule agonists, cell-based qHTS assay (AID 1963590)
In short: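 Cells carrying a CRE-driven beta-lactamase reporter (HEK 293T) are seeded, incubated overnight (18 h), and treated with test compounds for 3 h at 37 C; reporter activity is then detected with a FRET substrate after 2 h at room temperature.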

[15] = cAMP Responsive Elements (CRE) small molecule antagonists, cell-based qHTS assay (AID 1963591; active = well fitted inhibition curve with a large enough effect in the signal ratio in the repeat runs, not every such curve was filed as active; the % refers to the signal ratio)
In short: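 Cells (CRE-bla HEK 293T, DMEM with 10% dialyzed FBS and 25 mM HEPES) are seeded and incubated 18 h. Compounds are added with NKH477 agonist at 0.25 uM final for 3 h, then FRET substrate for 2 h.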

[16] = biological target: Beta-2 adrenergic receptor (Homo sapiens) (UniProt P07550); assay: Adrenergic beta2 receptor (ADRB2) small molecule antagonists, cell-based qHTS assay (AID 1963592); note: series mostly up to about 92 µM; nearly all actives have a fitted effect of over 50% in size
Sequence of Beta-2 adrenergic receptor (Homo sapiens) (P07550 whole entry, looked up): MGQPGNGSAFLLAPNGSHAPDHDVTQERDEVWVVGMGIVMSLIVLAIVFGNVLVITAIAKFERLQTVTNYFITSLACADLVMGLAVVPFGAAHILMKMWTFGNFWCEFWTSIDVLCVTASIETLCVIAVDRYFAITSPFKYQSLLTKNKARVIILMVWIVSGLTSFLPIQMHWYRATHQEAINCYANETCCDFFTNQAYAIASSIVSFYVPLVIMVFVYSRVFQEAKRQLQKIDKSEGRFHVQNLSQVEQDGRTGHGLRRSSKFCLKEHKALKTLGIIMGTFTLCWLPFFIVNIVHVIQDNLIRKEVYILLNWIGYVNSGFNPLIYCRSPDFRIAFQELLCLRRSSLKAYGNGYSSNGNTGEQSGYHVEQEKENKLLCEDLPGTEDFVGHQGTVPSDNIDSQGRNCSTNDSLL
In short: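 Assay format: CHO-ADRB2 cells, 18-20hr seeding at 37C/5% CO2, then compound plus 1nM isoproterenol agonist mix for 0.5hr RT. Homogeneous time-resolved fluorescence cAMP detection after 1hr, expressed as 665/615 nm ratio.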

[17] = biological target: Beta-2 adrenergic receptor (Homo sapiens) (UniProt P07550); assay: Adrenergic beta2 receptor (ADRB2) small molecule agonists, cell-based qHTS assay (AID 1963593);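 note: CHO cells stably overexpressing human ADRB2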
In short: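 CHO cells stably over-expressing ADRB2 were plated overnight at 37C, then dosed with compounds plus a stimulation mix containing 100uM IBMX and 25uM Ro-20-1724 for 0.5hr at room temperature. cAMP was measured by HTRF competition, 1hr.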

[18] = biological target: D(2) dopamine receptor (Homo sapiens) (UniProt P14416); assay: Dopamine D2 receptor (DRD2) small molecule agonists, cell-based qHTS assay (AID 1963594); note: nearly all actives have a fitted effect of over 35% in size
Sequence of D(2) dopamine receptor (Homo sapiens) (P14416 whole entry, looked up): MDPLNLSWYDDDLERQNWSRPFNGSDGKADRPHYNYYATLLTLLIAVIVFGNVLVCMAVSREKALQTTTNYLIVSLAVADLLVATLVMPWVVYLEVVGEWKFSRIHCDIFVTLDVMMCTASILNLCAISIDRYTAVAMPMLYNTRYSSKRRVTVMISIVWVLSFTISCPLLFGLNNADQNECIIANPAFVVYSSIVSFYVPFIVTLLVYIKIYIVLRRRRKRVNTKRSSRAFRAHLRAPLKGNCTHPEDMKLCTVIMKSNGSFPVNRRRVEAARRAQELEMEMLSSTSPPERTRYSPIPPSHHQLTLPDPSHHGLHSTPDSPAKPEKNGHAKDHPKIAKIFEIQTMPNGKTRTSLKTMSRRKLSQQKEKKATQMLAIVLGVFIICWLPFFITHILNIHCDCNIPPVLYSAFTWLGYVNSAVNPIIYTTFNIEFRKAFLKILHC
In short: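 HEK293 cells stably expressing human DRD2, pre-treated with PDE inhibitor Ro20-1724 (0.1 mM final) and compound 10 min at room temperature, then stimulated with NKH477 (200nM […]) for 30 min. cAMP read by HTRF (665/620 nm).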

[19] = biological target: D(2) dopamine receptor (Homo sapiens) (UniProt P14416); assay: Dopamine D2 receptor (DRD2) small molecule antagonists, cell-based qHTS assay (AID 1963595; active = well fitted inhibition curve with a large enough effect in the signal ratio in the repeat runs, with a control signal flat; the % refers to the signal ratio)
In short: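 In this cell-based antagonist screen, compounds act for 10 min at room temperature before a 30 min challenge with 12 nM quinpirole and 200 nM NKH477. cAMP is quantified by HTRF competition in DRD2-HEK293 cells containing 0.1 mM Ro20-1724.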

[20] = p53 small molecule agonists, cell-based qHTS assay with human liver microsomes: qHTS cell viability counter screen (AID 1963579); note: nearly all actives have a fitted effect of over 45% in size
In short: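 Cells carrying the p53 response-element beta-lactamase reporter are treated for 16 h at 37 C with test compounds in the presence of human liver microsomes and NADPH (both 0.5 mg/mL final); ATP-based CellTiter-Glo luminescence then reports viability.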

SMILES | Potency [1] | Potency [2] | Potency [3] | Potency [4] | Potency [5] | Potency [6] | Potency [7] | Potency [8] | Potency [9] | Potency [10] | Potency [11] | Potency [12] | Potency [13] | Potency [14] | Potency [15] | Potency [16] | Potency [17] | Potency [18] | Potency [19] | Potency [20]
Cc1ccccc1OCC(O)CO (stereo unspecified) | inactive | inactive | inactive | inactive | inactive | inactive | inactive | inactive | inactive | inactive | inactive | inactive | inactive | inactive | inactive | inactive | inactive | inactive | inactive | –
CC(=O)CC(N)=O | inactive | inactive | inactive | inactive | inactive | inactive | inactive | inactive | inactive | inactive | inactive | inactive | – | inactive | inactive | inactive | inactive | inactive | inactive | inactive
CN(C)CCCNCCCN | inactive | inactive | inactive | inactive | inactive | inactive | inactive | inactive | inactive | – | inactive | inactive | inactive | inactive | inactive | inactive | – | inactive | inactive | inactive
O=C(O)c1ccco1 | inactive | inactive | inactive | inactive | inactive | inactive | – | inactive | inactive | inactive | inactive | inactive | inactive | inactive | inactive | inactive | – | inactive | inactive | inactive
CC(=O)OCc1ccco1 | inactive | inactive | inactive | inactive | – | – | inactive | inactive | – | inactive | inactive | inactive | inactive | inactive | inactive | inactive | – | inactive | inactive | inactive
CN1CCc2cccc3c2[C@H]1Cc1ccc(O)c(O)c1-3 | 30.9 µM (active) and 22.8 µM (active) | inactive | inactive | inactive | inactive | inactive | inactive | inactive | inactive | 1.51 µM (active) and inactive | – | inactive | inactive | inactive | inactive | – | – | – | inactive | inactive
CN(C)c1cccc(O)c1 | inactive | 43.9 µM (active) and inactive | inactive | inactive | – | – | inactive | inactive | – | inactive | – | – | inactive | inactive | inactive | inactive | inactive | inactive | inactive | inactive
